These results are taken from PubChem BioAssay.

In general, viability refers to a read-out of living cells in per cent, often relative to untreated cells. Broadly, the inhibition is the drop in the measured response relative to a control, in per cent.

Results filed as inconclusive are left out. Active and inactive are the calls of the source.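 Rule for the calls, unless noted: active = Her2 level under about 52% in both replicate screens, with viability over 70% of control (limit read from the data); inconclusive = Her2 under the limit in one screen only, or viability under 70%; inactive = Her2 level above the set limit.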

Assay [1] in a line: Her2 expression decrease, cell viability multiplex – SKBR3 breast tumor cells, AlphaScreen, ATP viability, primary screen (AID 461).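 For Her2 level: lower value means less Her2 protein in the cells.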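 For viability: percent of carrier control wells set as 100% viability.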 The conditions noted are these: SKBR3 Her2 protein level, 18-24 h, measured here: SKBR3 viability, ATP luminescence, at 10 µM. (In general: In Alpha technology, singlet oxygen from a donor bead excites a nearby acceptor bead.)
The target in assay [2] is Receptor tyrosine-protein kinase erbB-2 (Homo sapiens) (UniProt P04626). Described as above. Particulars: 18-24 h, at 10 µM, stronger effect = lower value.
Receptor tyrosine-protein kinase erbB-2 (Homo sapiens), sequence (P04626 whole entry, looked up): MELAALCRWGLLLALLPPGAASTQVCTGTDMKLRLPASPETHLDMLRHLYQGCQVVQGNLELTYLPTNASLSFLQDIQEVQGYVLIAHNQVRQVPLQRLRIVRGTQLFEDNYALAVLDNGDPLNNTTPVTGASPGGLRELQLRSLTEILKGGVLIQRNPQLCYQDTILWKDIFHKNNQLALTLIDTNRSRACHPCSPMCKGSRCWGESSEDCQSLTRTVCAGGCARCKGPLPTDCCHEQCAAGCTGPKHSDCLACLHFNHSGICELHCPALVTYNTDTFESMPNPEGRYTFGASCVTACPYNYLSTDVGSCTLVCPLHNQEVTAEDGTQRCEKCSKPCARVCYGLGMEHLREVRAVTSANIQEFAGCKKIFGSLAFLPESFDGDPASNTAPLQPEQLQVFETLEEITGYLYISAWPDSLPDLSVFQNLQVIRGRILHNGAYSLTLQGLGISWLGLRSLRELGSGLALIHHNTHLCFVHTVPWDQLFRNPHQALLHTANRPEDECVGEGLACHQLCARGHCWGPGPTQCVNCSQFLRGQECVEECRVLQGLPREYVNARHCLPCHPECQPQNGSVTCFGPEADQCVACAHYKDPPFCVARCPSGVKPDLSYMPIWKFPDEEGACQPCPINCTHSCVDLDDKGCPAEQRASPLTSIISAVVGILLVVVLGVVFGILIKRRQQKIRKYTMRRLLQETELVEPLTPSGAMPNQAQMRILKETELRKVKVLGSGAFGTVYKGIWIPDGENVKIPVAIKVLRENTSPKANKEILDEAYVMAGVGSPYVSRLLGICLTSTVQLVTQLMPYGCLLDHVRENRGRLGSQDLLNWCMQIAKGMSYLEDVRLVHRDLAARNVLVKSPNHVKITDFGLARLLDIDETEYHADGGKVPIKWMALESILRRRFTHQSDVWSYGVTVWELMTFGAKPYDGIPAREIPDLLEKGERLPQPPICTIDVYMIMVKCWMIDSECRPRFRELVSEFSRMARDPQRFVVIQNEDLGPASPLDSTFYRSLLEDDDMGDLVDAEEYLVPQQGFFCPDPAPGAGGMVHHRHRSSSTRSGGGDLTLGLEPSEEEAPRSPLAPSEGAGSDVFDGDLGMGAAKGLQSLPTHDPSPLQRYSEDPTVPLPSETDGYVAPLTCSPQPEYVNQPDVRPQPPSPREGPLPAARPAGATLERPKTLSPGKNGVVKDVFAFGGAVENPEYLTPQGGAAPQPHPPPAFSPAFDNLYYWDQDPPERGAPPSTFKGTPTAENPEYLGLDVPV
The nature of assay [3]: reduced viability of SK-BR-3 breast cancer cells – cell-based, 24 h, human, pilot screen (AID 572;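 active = viability at or below 10% of carrier control in both of two separate runs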;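 note: compound exposure lasted between 18 and 24 h rather than exactly 24 h; 100% = carrier-treated control wells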). Particulars: SK-BR-3 viability, CellTiter-Glo luminescence, at 10 µM, stronger effect = lower value. For orientation: Cellular ATP, detected with luciferase, serves as a proxy for viable cell number.
Assay [4] in a line: HUVEC growth inhibition – cell-based, human, primary screen (AID 575;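 active = viability at or below 30% in both replicate assays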;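 note: 100% = median of untreated cell wells with 0.1% DMSO on each plate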). Particulars: HUVEC proliferation, CellTiter-Glo luminescence, 72 h; at 10 µM; stronger effect = lower value.
A short description of assay [5]: H69AR cell proliferation blockers – human, duplicate replicates, primary screen (AID 580;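 active = viability at or under a set limit in both replicates, limit being median viability minus 3 SD, cut at about 48% in these data, passing the limit was not always enough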;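 note: 100% = mean luminescence of untreated wells and 0% = no signal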). The conditions noted are these: H69AR lung tumor cells viability, ATP luminescence, 72 h; at 10 µM; stronger effect = lower value.
The nature of assay [6]: MRP1 drug-resistance reversers in H69AR cells – cell-based, doxorubicin co-treatment, pilot screen (AID 601;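 active = viability loss from added drug above about 55%, and viability with drug at most 40%, in both replicates, limit read from the data, passing the limit was not always enough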). Particulars: CellTiter-Glo, 72 h, at 10 µM; for differential viability (reversal): stronger effect = higher value.
A short description of assay [7]: yeast transport mutant growth inhibition pilot in 384-well plates, post-Golgi transport modulator project (AID 636; in the data active = inhibition above about 31%). The conditions noted are these: absorbance 615 nm, about 18 h, stronger effect = higher value.
A short description of assay [8]: growth suppression of yeast trafficking mutant, preliminary HTS, modulators of trafficking downstream of Golgi apparatus project, 1536-format plate, OD 615 nm (AID 637; in the data active = inhibition above about 30%). The conditions noted are these: yeast transport mutant growth, absorbance 615 nm, 18 h; stronger effect = higher value.
Assay [9] in a line: S. cerevisiae growth inhibition in permissive medium (OD615), pilot counter-assay for S. cerevisiae lifespan shortening project, permissive growth control (AID 705;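 active = growth inhibition above 25% in both replicates, a cutoff set 3 SD above the mean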). Particulars: OD615, 24 h, at 10 µM, stronger effect = higher value.
Assay [10] in a line: S. cerevisiae growth inhibition in restrictive medium, OD615, pilot screen, restrictive growth control, yeast lifespan reduction project (AID 706;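 active = growth inhibition above a set limit, 3 SD over mean compound inhibition, in both replicates, cut at about 43% in these data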;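 note: modified DeaD lifespan yeast strain shifted to restrictive glucose medium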). The conditions noted are these: OD615, 48 h, at 10 µM, stronger effect = higher value.
A short description of assay [11]: doxorubicin toxicity protection in MRP-1 cells – H69AR cells, CellTiter-Glo, duplicate, MRP-1 activator project, pilot screen (AID 807;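 active = viability increase at or above a cutoff of the median across tested compounds plus 3 SD, cut at about 8.5% in these data, passing the limit was not always enough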;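 note: compound pretreatment 18-22 h then 72 h combined with doxorubicin; 0% = doxorubicin alone and 100% = vehicle without doxorubicin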). Particulars: H69AR viability with doxorubicin, CellTiter-Glo luminescence; at 10 µM; stronger effect = higher value.
A short description of assay [12]: viability of HCT116 without oncogenic beta-catenin – human colon tumor cells, pilot screen (AID 823;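 active = cell viability at or below a set limit in both duplicate runs, the limit being the all-compound median minus 4 SD, cut at about 23% in these data, passing the limit was not always enough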;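 note: 0% = wells killed by 20 µM Hyamine and 100% = untreated DMSO cell wells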). The conditions noted are these: HCT116 beta-catenin knockout viability, CellTiter-Glo, 60 h; at 10 µM; stronger effect = lower value.
The nature of assay [13]: viability of PTEN-null HCT116 cells – cell-based, HCT116 clonal line, CellTiter-Glo, pilot screen (AID 824;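 active = viability at or below 27.92% in each of two runs, the all-compound median minus 4 SD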;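 note: 0% = 20 µM Hyamine control and 100% = vehicle cell control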). Particulars: HCT116 PTEN-deleted viability, 60 h, at 10 µM, stronger effect = lower value.
A short description of assay [14]: RAM pathway blockade in budding yeast – dse1pr::URA3 reporter, 5-FOA selection, pilot screen (AID 869;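 active = inhibition over a set limit, the all-compound mean plus 3 SD, in both replicate runs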;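 note: 0% = DMSO wells with no growth and 100% = 10 µM 1-NA-PP1 with full growth; RAM network block rescues cells from 5-FOA so hits raise OD615 growth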). The conditions noted are these: S. cerevisiae dse1pr::URA3 5-FOA growth, OD615, 2 d; at 10 µM; stronger effect = higher value; strain carries analog-sensitive mutant Cbk1 kinase.
Assay [15] in a line: RAM signaling pathway blockade in yeast – S. cerevisiae, Pdr1DBD-CYC8 efflux-inhibited sensitized strain, primary screen (AID 1298;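 active = RAM network inhibition above 8.4% in each of two replicates, 3 SD over the compound average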;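 note: 0% = DMSO untreated cells without growth and 100% = 10 µM 1-NA-PP1 full growth; higher means more yeast growth rescued from 5-FOA killing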). Particulars: S. cerevisiae cbk1-as DSE1-URA3 strain, 5-FOA growth OD615, 2 d; at 50 µM; stronger effect = higher value.
Where [16] appears, read: H69AR cells + 2 uM doxorubicin, measured here: viability with 2 uM doxorubicin, stronger effect = lower value.
Where [17] appears, read: H69AR cells, compound alone cytotoxicity.

In the case of `CCN1CCN(c2nc(C)nc3c2sc(=S)n3C)CC1`, the viability in [1] was 100%; in assay [3] it was 100% (inactive); in assay [4] it was 69.6% (inactive); in assay [5], 90% (inactive); in [6] (setting [16]), 91.3%; in assay [6] (setting [17]), 90%. The viability in [12] is 102% (inactive); in assay [13], 92.6% (inactive). Besides, the Her2 level in [2] was 104% (inactive). The differential viability (reversal) in assay [6] (H69AR cells + 2 uM doxorubicin) is -1.33% (inactive). The inhibition in [7] is -3.73% (inactive); in [8] it was 0.5% (inactive); in [14], 1.04% (inactive). For the same molecule, the growth inhibition was -11.2% (inactive) in assay [9] and -5.22% (inactive) in [10]. The viability increase in assay [11] is -2.66% (inactive). In addition, the RAM network inhibition in assay [15] was 1% (inactive).

For the molecule `COc1cc(C2NC(=O)NC(C)=C2C(=O)OCC2CCCO2)ccc1O` (stereo not given), the viability in assay [1] was 90.5%; in assay [3], 90.5% (inactive); in assay [4], 94.4% (inactive); in assay [5], 103% (inactive); in [6] (setting [16]), 97.4%; in assay [6] (setting [17]), 103%. Moreover, the viability in assay [12] was 91.1% (inactive); in assay [13], 88.3% (inactive). In addition, the Her2 level in assay [2] is 86.5% (inactive). Moreover, the differential viability (reversal) in assay [6] (H69AR cells + 2 uM doxorubicin) was 5.47% (inactive). The inhibition was -6.08% (inactive) in [7], -2.13% (inactive) in assay [8] and 1.59% (inactive) in assay [14]. In addition, the growth inhibition was -7.94% (inactive) in assay [9] and -14.9% (inactive) in assay [10]. Besides, the viability increase in assay [11] is -1.14% (inactive). In addition, the RAM network inhibition in assay [15] is 1.93% (inactive).

Regarding `Cc1ccc2cccc(SCC(=O)N3CCOCC3)c2n1`, the viability is 103% in assay [1]; 103% (inactive) in [3]; 61% (inactive) in assay [4]; 90.7% (inactive) in assay [5]; 91.2% in assay [6] (setting [16]); 90.7% in assay [6] (setting [17]). Also, the viability was 98.9% (inactive) in assay [12] and 101% (inactive) in [13]. Also, the Her2 level in assay [2] is 89.5% (inactive). Also, the differential viability (reversal) in [6] (H69AR cells + 2 uM doxorubicin) is -0.48% (inactive). For the same molecule, the inhibition in assay [7] was -4.03% (inactive); in assay [8], -3.5% (inactive); in [14], 2.27% (inactive). For the same molecule, the results for the growth inhibition in assay [9] and in [10] were 2.63% (inactive) and 24.3% (inactive), respectively. The viability increase in [11] is -2.53% (inactive). The RAM network inhibition in [15] is 1.88% (inactive).

For the molecule `CCOc1ccc(C2CC(c3cccc(OC)c3)Nc3nc(N)nn32)cc1` (stereo not given), the viability is 91.5% in assay [1]; 91.5% (inactive) in assay [3]; 95.8% (inactive) in [4]; 90.7% (inactive) in assay [5]; 93% in [6] (setting [16]); 90.7% in assay [6] (setting [17]). Also, the results for the viability in assay [12] and in [13] were 99% (inactive) and 87.1% (inactive), respectively. Besides, the Her2 level in assay [2] is 114% (inactive). Also, the differential viability (reversal) in assay [6] (H69AR cells + 2 uM doxorubicin) was -2.32% (inactive). Also, the inhibition is 3.85% (inactive) in [7], 5.5% (inactive) in assay [8] and 1.65% (inactive) in assay [14]. The growth inhibition is 5.33% (inactive) in assay [9] and 13.6% (inactive) in [10]. Moreover, the viability increase in assay [11] is -0.23% (inactive). Besides, the RAM network inhibition in assay [15] was 4.8% (inactive).

Take `CCn1cc(C(=O)NCc2ccccc2OC)c(=O)c2cc(S(=O)(=O)N(C)C)ccc21`: the viability was 78.5% in assay [1]; 78.5% (inactive) in assay [3]; 78.3% (inactive) in assay [4]; 77.6% (inactive) in [5]; 68.4% in [6] (setting [16]); 77.6% in [6] (setting [17]). Further, the viability in assay [12] was 87.1% (inactive); in [13], 85.5% (inactive). Besides, in [2], the Her2 level was 89% (inactive). In addition, the differential viability (reversal) in assay [6] (H69AR cells + 2 uM doxorubicin) was 9.22% (inactive). Further, the inhibition in assay [7] was -5.6% (inactive); in [8] it was 0.17% (inactive); in assay [14] it was 1.88% (inactive). Besides, the growth inhibition is -8.34% (inactive) in assay [9] and -17.1% (inactive) in assay [10]. Further, in assay [11], the viability increase was -5.34% (inactive). In assay [15], the RAM network inhibition is 2.36% (inactive).
